Bioassay records deposited in PubChem by National Center for Advancing Translational Sciences (NCATS).
A selection: hits, their analogues and other compounds. The true share with any hit is near 7.8%.
HCMV antiviral: inhibitors of human cytomegalovirus. HFF cells, HCMV-luciferase reporter, 72 h; active compounds read low. activity change, negative = inhibition, % at 57.5 µM. 410,000 tested, 4.5% active; in the data active means activity change below about -60%; inconclusive means no clear call, values can overlap the other calls; inactive means above about -39%
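Steps: HFFs plated, 16 h 37C; compounds added; HCMV-luciferase added to MOI 1 PFU/cell; 72 h 37C; OneGlo reagent, 5 min room temperature; luminescence read, normalized to controls.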
VACV Venus inh: vaccinia inhibition (Venus reporter); Vaccinia virus Venus reporter expression, fluorescence; Potency, µM (highest dose often 36.5 µM), most hits filed as inhibitors; 330,000 tested, 0.46% active; calls by dose curve; tested in A549 cells; further: nearly all actives have a fitted effect of over 30% in size
Lassa entry inh: Lassa virus entry inhibition; Lassa virus pseudotype entry inhibition, cell reporter; Potency, µM (highest dose often 37.9 µM), most hits filed as inhibitors; 300,000 tested, 1.2% active; calls by dose curve; tested in HEK293 cells; further: nearly all actives have a fitted effect of over 50% in size
MARV entry inh: blocks Marburg virus binding to or entry into cells; Marburg virus pseudotyped entry inhibition, cell reporter; 300,000 tested, 1.8% active; Potency, µM (titrated, usually from 37.8 µM), most hits filed as inhibitors; calls by dose curve; tested in HEK293 cells
HCV inh: blocks hepatitis C virus. 340,000 tested, 3.4% active. Huh7.5.1 HCVcc-Cre infection, luciferase reporter, 44 h. AID 651820. Potency, µM (top dose mostly 41.8 µM), usual class: inhibitors; active means well fitted inhibition curve with a large enough effect; inconclusive means small, poorly fitted or top-dose-only effect, or another doubt; inactive means no such curve, though single readings can be large or run the other way
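Reporter virus HCVcc-Cre (~0.5 moi) infects cells exposed to compound; seeding density 1,000 cells/well with 4 h settling beforehand. Luminescence, 15 sec read, taken 44 h post-infection following a 15 min RT substrate incubation.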
Vaccinia mCherry: vaccinia inhibition (mCherry reporter) | 310,000 tested, 0.63% active | Vaccinia virus mCherry reporter infection, fluorescence | Potency, µM (top dose mostly 36.5 µM), hits mostly inhibitors | AID 720579; calls by dose curve; tested in A549 cells; further: nearly all actives have a fitted effect of over 35% in size
Hits are given with their value; - = inactive; ? = inconclusive; . = no result shown; ! = not confirmed by another sample.

SMILES	HCMV antiviral	VACV Venus inh	Lassa entry inh	MARV entry inh	HCV inh	Vaccinia mCherry
CCCC(=O)NC(c1ccc(OC)cc1)c1ccc2cccnc2c1O (stereo not drawn)	-99	?	?	?	3.2µM	8.9µM
O=C(COc1ccccc1[N+](=O)[O-])Nc1ccc(N2CCN(C(=O)c3cccs3)CC2)cc1	-	-	?	?	6.3µM	-
CNc1cc(-c2ccc(OC)c(OC)c2)ncn1	-	-	.	.	.	-
CCOC(=O)N1CCN(c2ncc3c(n2)CC(c2ccccc2O)CC3=O)CC1 (stereo not drawn)	?	?	?	-	.	?
COc1ccc(/C=N\NC(=O)c2ccccc2Cl)cc1COc1c(F)c(F)c(F)c(F)c1F	-	?	?	?	2.2µM	?
CN(Cc1ccccc1)C(=O)c1ccc(Nc2nc(C(N)Cc3ccccc3)cs2)nc1 (stereo not drawn)	-	-	.	.	.	-
CCc1ccc2oc(-c3cc(NC(=O)c4cc(OC)c(OC)c(OC)c4)ccc3O)nc2c1	-	-	-	.	.	-
CCCCc1n[nH]c2c1C(=O)CC(C)(C)C2	-85	-	-	-	-	.
O=C1c2ccccc2-c2n[nH]c(=O)c3ccc(N4CCCCC4)c1c23	-62	?	-	-	11µM	?
Cc1ccc(-n2cccn2)c(CN2CCC(CO)(CCc3ccccc3)CC2)c1	-	-	-	8.9µM	-	-
CN(CCCNC(=O)c1cn(C)c2ccc(S(=O)(=O)N(C)C)cc2c1=O)c1ccccc1	-63.9	-	-	-	-	-
CC1=C(C(=O)Nc2cccnc2)C(c2cccc(Br)c2)n2nc(SCc3ccccc3)nc2N1 (stereo not drawn)	-	-	?	-	.	-
COc1ccc(-c2ccnc(-n3ncc(C(=O)NCc4ccon4)c3C3CC3)n2)cc1F	.	?	.	.	.	-
COc1ccc(CCn2c(=N)c(C(=O)NCC3CCCO3)cc3c(=O)n4cccc(C)c4nc32)cc1 (stereo not drawn)	-108	.	.	.	-	.
Cc1c2cnn(CC(=O)NCc3ccc(F)cc3)c(=O)c2c(C)n1Cc1ccccc1Cl	-	-	-	-	.	-
Cc1ccc(S(=O)(=O)N2CCc3cc(C(=O)N(C)Cc4ccccc4)ccc32)cc1	?	-	-	-	.	-
CC(Oc1ccc(Br)cc1)C(=O)Nc1cc(Cl)ccc1N1CCN(C)CC1 (stereo not drawn)	-	-	?	8.9µM	?	-
CCCNC(=O)OC[C@H]1O[C@H](CCON=C(C)CCN2CCCCc3nc(C)c(C)cc32)C=C[C@H]1Oc1ccc(OC)cc1	.	.	.	-	.	.
COc1ccccc1CNC(=O)C1CCCN(S(=O)(=O)c2ccc3c(c2)oc(=O)n3C)C1 (stereo not drawn)	-	-	-	-	.	-
Cc1ccccc1NC1=NCC(c2ccc([N+](=O)[O-])cc2)S1 (stereo not drawn)	?	13µM	-	?	-	11µM
COc1ccc(-c2cc(N)n(S(=O)(=O)c3ccc(F)cc3)n2)cc1OC	-	?	.	.	10µM	7.08µM
Cc1ccc(-c2c(CN3CCN(c4cccc(C)c4)C(C)C3)csc2C)cc1 (stereo not drawn)	-	-	-	.	.	-
COc1cc(-c2cc(OC)c3c(C)oc(C)c3c(=O)c2)ccc1OC(=O)c1cccc(C)c1	-	-	-	-	.	-
O=C(CSCc1cnn(-c2ccccc2)c1-n1cccc1)NCc1cccc(Cl)c1	-	-	-	-	.	-
CN(C)CC(C)(C)CNC(=O)c1cnn(-c2ncc3c(n2)-c2ccccc2CC3)c1-c1ccco1	.	-	.	.	.	-
SMILES	HCMV antiviral	VACV Venus inh	Lassa entry inh	MARV entry inh	HCV inh	Vaccinia mCherry
COc1cc(-c2cc(C)c3c(OC)ccc(OC)c3n2)cc2c1OCCN(C(=O)C(C)c1n[nH]c(=O)c3ccccc13)C2 (stereo not drawn)	.	-	.	.	.	-
Cc1ccc(-c2nc(CS(=O)CC(=O)N3CCN(c4ccc(F)cc4)CC3)c(C)o2)cc1 (stereo not drawn)	-63.2!	-	?	?	?	-
Cc1c(NC(=O)c2ccc(Br)o2)cccc1-c1nc2ccccc2o1	-	-	-	.	.	-
Cc1ccccc1Cn1c2ccccc2c2cnn(CC(=O)NCCc3ccccc3)c(=O)c21	-96	-	-	?	.	-
CCCCNc1c(-c2cccc(-c3ccc(OC)cc3)c2)nc2cc(C)ccn12	-102	?	.	.	11µM	?
CCCC(=O)Nc1ccc(C2C(=O)c3ccccc3C2=O)cc1	-	-	-	?	5µM	-
CCCCn1c(N2CCC(Cc3ccccc3)CC2)nc2c1c(=O)[nH]c(=O)n2C	-	?	?	?	35µM	.
Cc1ccc2oc(=O)c3cc(C(=O)Nc4ccc(F)cc4F)sc3c2c1	-	-	?	-	.	-
Cc1cccc(C)c1NC(=O)N1CCN(c2nc3ccccc3s2)CC1	-70	.	?	?	?	.
O=C(NCc1ccccc1Cl)c1ccc2c(c1)N(Cc1ccccc1)CCS2	-	-	-	?	.	-
CCC(=O)c1cn(CC(=O)Nc2ccccc2F)c2ccccc12	-	-	-	-	-	-
CCOC(=O)c1sc(SC)c2c1CCC/C2=N/OC	-	-	-	-	?	-
CCN(CC)S(=O)(=O)c1ccc(Cl)c(C(=O)Nc2nnc(C)s2)c1	-	.	?	-	22µM	.
Cc1ccc(NC(=O)c2ccc(S(=O)(=O)N3CCC(C)CC3)cc2)nc1	-64	-	-	-	-	?
CCCNC(=O)OC[C@H]1O[C@H](CCON=Cc2ccc(C(=O)N3[C@H](C(=O)OC)CC[C@H](C)[C@@H]3c3ccc(C)cc3)cc2)C=C[C@H]1Oc1ccc(OC)cc1	.	.	-	-	.	.
O=S(=O)(NCCc1nnc2ccc(SCc3c(F)cccc3Cl)nn12)c1ccccc1	-	-	-	.	.	-
CCCCNc1c(-c2cccc(-c3ccc(OC)cc3)c2)nc2ccc(C)cn12	-	?	.	.	?	13µM
Cn1c(Oc2ccc(F)cc2)c(C=O)c2ccccc21	-	-	-	?	-	-
CCOC(=O)CSc1nc2c(c(=O)[nH]c(=O)n2C)n1Cc1ccccc1	-	.	.	.	2.8µM	.
Cc1cc2occ(CC(=O)NCc3cccs3)c2cc1C(C)C	-	-	-	?	-	?
COCc1ccc(CN2CCOc3c(cc(-c4cc(C)c5cccc(OC)c5n4)cc3OC)C2)o1	.	-	.	.	.	-
OC(COc1ccc(CNCCc2ccc(C(F)(F)F)cc2)cc1)CN1CCCCC1 (stereo not drawn)	-80.1	-	?	?	5.01µM	-
N#Cc1c(-c2ccc(Cl)cc2)[nH]c2ccccc12	-	.	.	.	.	.
Cc1ccc(OCC(=O)Nc2cc(-c3cccc(C)c3)nn2-c2ccccc2)cc1	-	-	-	.	.	-
O=C(Cn1c(=O)ccc2cc(S(=O)(=O)N3CCCC3)ccc21)NCc1ccc(F)cc1	-	-	-	.	.	-
Cn1cnc([N+](=O)[O-])c1Sc1nc(N)nc2c1ncn2Cc1ccccc1	-	?	-	?	?	13µM
COc1ccc(CNc2nc(NCc3ccc(OC)cc3)n(C(=O)c3ccccc3[N+](=O)[O-])n2)cc1	-	-	4.1µM	-	?	-
c1ccc(C2(CN3CCNC[C@@H]3CC3CCCCC3)CC2)cc1	-	-	.	.	22µM	-
